Results reported in ChEMBL document CHEMBL4888484, “Replenishing the malaria drug discovery pipeline: Screening and hit evaluation of the MMV Hit Generation Library 1 (HGL1) against asexual blood stage Plasmodium falciparum ,using a nano luciferase reporter read-out” (2022).
Several values for one entry are separate records, joined by “and”; a condition that tells them apart may be missing. Equal values may be shown once. About 410 (8.5%) of roughly 4,800 compounds showed an effect of 50% or more. For the sample, strong results were picked, then their nearest neighbours and some compounds at random.

Test system: Plasmodium falciparum
Test: Confirmatory screen in NF54 pLDH assay, in single point, at 2uM, 72h
Type: functional, Erythrocyte
Details: timepoint 72 hour

Structure (SMILES)	% Inhibition [%]	% Inhibition (2 µM)
CN(C)Cc1ccc(NC(=O)c2cc(F)cc3c(=O)c4cc(F)ccc4[nH]c23)cc1	95	–
Cc1nnc(-c2ccc3ccn(CC(=O)Nc4ccc(F)c(Cl)c4)c3c2)o1	96	–
CCn1cc(Cl)c(C(=O)N2N=C3/C(=C/c4ccc5c(c4)OCO5)CCCC3C2c2ccc3c(c2)OCO3)n1 (stereo not given)	8	–
CCC(CC)N1CC(C(=O)NC2COc3ccc(C)cc32)CC1=O (stereo not given)	-21	–
Cc1[nH]n(-c2nc(C(F)(F)F)cc(=O)[nH]2)c(=O)c1CCO	-9	–
O=S(=O)(c1ccc2ccccc2c1F)N1CC(CO)C1	-13	–
Cc1ccc(O)c(CNCC2(c3ccccc3Cl)CCOCC2)n1	98	–
Cc1cc(-c2nc(C3(c4ccncc4)CCC3)no2)ccn1	4	–
CCCCCc1c(C)nc2[nH]n(-c3ccccc3)c(=O)c2c1O	-22	–
Cc1cc(OCc2ccc(C(=O)Nc3ncn(Cc4c(F)cccc4Cl)n3)o2)ccc1Cl	0	–
Cc1cc(N(CCO)C2CC2)nc(C2CC2)n1	-18	–
O=S(=O)(c1cccc(F)c1)c1cnc2c(F)cccc2c1-c1cccc(F)c1	-3	–
O=C(/N=C(/c1ccccc1)N1CCCCC1)C(F)(F)C(F)(F)C(F)(F)C(F)(F)C(F)(F)C(F)(F)F	–	1% and 0%
Clc1ccc(COc2ccc(Cl)cc2CNCCCn2ccnc2)c(Cl)c1	100	–
O=c1[nH]c2cc(Cl)c(S(=O)(=O)Cl)cc2[nH]1	6	–
Cc1ccc(Nc2c(-c3cc4ccccc4cc3O)nc3ncccn23)cc1	6	–
Cc1cc(C)c(C(=O)Cn2nc3ccc(-c4ccc(Cl)cc4)nn3c2=O)c(C)c1	10	–
CCC(=O)O[C@@]1(c2ccc(C3CC3)cc2)CCCN(Cc2ccccc2)C1	-1	–
Cc1c(-c2ccc(F)cc2)[nH]c2ccc(CNc3nccc(N(C)C)n3)cc12	50	–
Cc1c(C(=O)Nc2cccc(S(=O)(=O)NC3CC3)c2)cnn1C	12	–
Cc1ccc(-c2nn3c([C@H]4CCCN(C)C4)nnc3s2)cc1C	-8	–
CCN1CCN(CC(=O)N2N=C(c3ccc(C)c(C)c3)C[C@H]2c2cccn2C)CC1	2	–

Structure (SMILES)	% Inhibition [%]	% Inhibition (2 µM)
Cc1cc(C)cc(-c2cc3nc(C)cc(N4CCC(C(=O)NCc5cccc(F)c5)CC4)n3n2)c1	67	–
CC(NC(=O)C1CCC1)C(=O)Nc1ccn(C(C)c2ccccc2)n1 (stereo not given)	-6	–
Cc1ccc(Cn2c(=O)c(C(=O)NCc3ccc4c(c3)OCO4)nn(-c3ccc(C(C)C)cc3)c2=O)cc1	52	–
Cn1c2cn(-c3ccc(F)cc3)c(-c3ccccc3)c2c(=O)n1-c1ccccc1	6	–
Cc1noc(Cn2c(=O)c3ccccc3n(CC(=O)Nc3cccc(Cl)c3C)c2=O)n1	2	–
Cc1cc(=O)n2ncc(C(=O)Nc3ccc(F)cc3F)c2[nH]1	10	–
CC(C)c1cc(=O)[nH]c(-n2nc(C3CC3)cc2NC(=O)COc2ccc3ccccc3c2)n1	65	–
Cc1c(Br)c(C)n(NC(=O)c2cnn(Cc3ccccc3)c2)c(=O)c1C#N	-15	–
COc1cc(C)sc1C(=O)NCc1csc(=O)[nH]1	-7	–
CC(=O)Nc1cccc(NC(=O)Cn2c(=O)n(CCc3cccs3)c(=O)c3ccccc32)c1	10	–
Oc1nccc(C(F)(F)C(F)(F)F)n1	-3	–
CN1N=C(C(=O)NC2CCC3CCCCC3C2)CCC1=O (stereo not given)	-20	–
CC(O)CC(C)(C)CNC1CCCc2occc21 (stereo not given)	-9	–
CC(C)(C)c1cc(N)c2ccccc2n1	-6	–
COc1ccc(CC(=O)NCc2nnc3n2CCC3)cc1	9	–
N=C1CCCN1c1c(Cl)cccc1Cl	5	–
Cc1cc(C)nc(N[C@H](c2ccc(F)cc2)c2cc(C)sc2NC(=O)c2ccccc2)n1	6	–
CCc1ccc(NC(=O)c2c(C)sc3ncnc(N4CCCCC4)c23)cc1	12	–
Cc1ccnc(N2CCN(S(=O)(=O)Cc3ccon3)CC2)c1	15	–
CN(C)c1nccc(NC[C@H](N)c2ccccc2)n1	-12	–
CC(=O)c1cccc(NC(=O)c2nonc2C)c1	-11	–
Cc1ccc(C)c(N2CCN(c3ncc4c(=O)n(-c5ccc6c(c5)OCO6)c(=O)[nH]c4n3)CC2)c1	3	–

Structure (SMILES)	% Inhibition [%]	% Inhibition (2 µM)
c1cc(CN2CCN(C3CCCCCC3)CC2)ccn1	-17	–
Oc1csc(Cc2nc(C(F)(F)F)cs2)n1	-4	–
CCc1ccc([C@H]2NCCc3[nH]cnc32)nc1	24	–
Cc1cccc(NC(=O)Cn2ccc(C(=O)Nc3cccc(C)c3C)n2)c1C	-11	–
Cc1nn(CCOc2ccccc2)c(=O)n1-c1ccc(C(C)C)cc1	14	–
CC(C)(NC(=O)CC1(O)CCCCC1)C(=O)Nc1ccccc1	5	–
CCCCCNC(=O)NCc1ncoc1C	4	–
COc1ccnc(CN2CCC[C@H](c3nc(-c4ccccc4)c[nH]3)C2)c1OC	82	–
COc1cc(N2CCn3c(nc4cc(Cl)ccc43)C2)ccc1NC(=O)C1CCCCC1	-13	–
CCN(C(=O)[C@H]1CCOC1)c1ccc(C(F)(F)F)cc1	5	–
CC(=O)N1CC[C@H](CC(=O)N(C)Cc2ccccc2)C1	0	–
O=C(CNc1cc(F)c(F)cc1F)NC(=O)NCC(F)(F)F	-5	–
O=C(CN1C=CCC=C1c1nc(-c2ccc(Br)cc2)cs1)c1ccccc1	46	–
Cc1ccc(CN(C)C2CCCCC2)o1	-12	–
N#Cc1cc(O)c(-c2c(O)n[nH]c2-c2ccccc2)cc1C#N	10	–
Cc1cccc(Oc2cc(N)cc(Oc3cccc(C)c3)c2)c1	8	–
O=S1(=O)N=C(n2ccnc2)c2ccccc21	-17	–
Cc1ccc(S(=O)(=O)Nc2c(S(=O)(=O)c3ccc(C)cc3)c3nc4ccccc4nc3n2C[C@H]2CCCO2)cc1	8	–
Cc1nn(-c2ccccc2)c2c1[C@@H](c1ccc(C(F)(F)F)cc1)N(c1ccccc1)C(=O)N2	9	–
C[C@H](O)CNCc1ccc(Cl)cc1Cl	1	–
Cc1nn(C)c(NC(=O)c2ccc(C(C)(C)C)cc2)c1C1=CCCCC1	-5	–
